Eya2 phos inh: blocks the phosphatase activity of human Eya2 | Potency, µM (highest dose often 76.9 µM), actives largely listed as inhibitors | actives 0.006% (n = 330,000) | recombinant Eya2, OMFP fluorescence dephosphorylation (OMFP is methylfluorescein phosphate) | O00167
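Eya2 protein (added as 0.2 uM solution) was preincubated with compound for 10 min at ambient temperature in 50 mM HEPES pH 7.5, 50 mM NaCl, 5 uM MgCl2, 0.05% BSA, 1 mM DTT. OMFP (added at 50 uM) then reacted 10 min; fluorescence read at 485/525 nm.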
GCN5L2 inh: inhibitors of human GCN5L2 histone acetyltransferase; Potency, µM (top dose mostly 58.9 µM), most hits filed as inhibitors; Q92830; actives 0.21% (n = 390,000); GCN5L2 HAT assay, ThioGlo1 CoA-SH fluorescence
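qHTS, 1536-well. 20nM enzyme, pH 7.5 HEPES/EDTA/Tween-20 buffer; 15 min compound preinc., RT. Start: 75uM H3(1-25), 70uM AcCoA, 50uM ThioGlo1. Read Ex340/Em540 at t=0 (autofluorescence flag) and t=20 min.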
USP2a inh: USP2a (human) protease inhibition; O75604; Potency, µM (titrated, usually from 38.3 µM), usual class: inhibitors; AID 463254; actives 0.01% (n = 330,000); USP2 core, Ub-CHOP2 coupled fluorogenic reporter, 485/531
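USP2 core (10nM final) preincubated 30min RT with compound in 20mM Tris-HCl pH 8.0, 2mM CaCl2, 2mM beta-mercaptoethanol, 0.05% CHAPS; 25nM Ub-CHOP2 plus 25nM reporter substrate added, fluorescence (Ex485/Em531) read after 60min.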
RGS4 inh: blocks human RGS4-accelerated GTP hydrolysis; P49798; Transcreener GDP fluorescence polarization, RGS4-accelerated GTP hydrolysis; Potency, µM (doses to about 114 µM), hits mostly inhibitors; actives 0.039% (n = 390,000); AID 504845; also: nearly all actives have a fitted effect of over 75% in size
Target sequence (P49798 whole entry, looked up): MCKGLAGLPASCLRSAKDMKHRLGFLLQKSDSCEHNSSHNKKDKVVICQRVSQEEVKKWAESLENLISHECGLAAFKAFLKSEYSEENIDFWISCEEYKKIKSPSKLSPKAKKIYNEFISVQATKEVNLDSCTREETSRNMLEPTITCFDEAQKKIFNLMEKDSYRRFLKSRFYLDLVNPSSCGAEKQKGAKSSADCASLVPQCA
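MLSMR compounds (23 nl, pin-transferred) preincubated 10 min at room temperature with a 500nM (2x) first reagent, then RGS4 at 900nM (2x) plus Transcreener GDP mix added; fluorescence polarization (620/688 nm) read before and after 90 min at 30 °C.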
Chronic BCR inh: inhibitors of chronic active B-cell receptor signaling; ABC-DLBCL IkBa-CBG/CBR reporter, luminescence ratio, 4 h; Potency, µM (highest dose often 46.1 µM), most hits filed as inhibitors; actives 0.05% (n = 340,000); AID 493014; active = well fitted inhibition curve with a large enough effect in the signal ratio, with a control signal flat, not every such curve was filed as active; inconclusive = small, poorly fitted or top-dose-only effect, or effect the other way, or a change in a side signal; the % refers to the signal ratio
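Doxycycline induced both beetle luciferases in TMD8 lymphoma cells; IKK-driven degradation limits the IkappaBalpha-fused green signal, while red luminescence normalises for cell number and nonspecific effects. Compounds tested up to 46 uM, 4 hrs.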
uPA surface inh: inhibitors of cell surface uPA generation. cell surface uPA generation assay, qHTS. Potency, µM (doses to about 38.3 µM), actives largely listed as inhibitors. actives 0.31% (n = 330,000). AID 540303; active = well fitted inhibition curve with a large enough effect; inconclusive = small, poorly fitted or top-dose-only effect; inactive = no such curve, though single readings can be large or run the other way; tested in mouse RAW 264.7 cells; also: nearly all actives have a fitted effect of over 55% in size
Numbers stand for hits; – = inactive; ? = inconclusive; · = no result given; [ ] = dose if it differs, or a comment. This is a sample that favours compounds with a hit; in the whole collection about 0.52% have one here. Unless noted, calls follow the shape of the dose curve; as a rule, active = well fitted curve in the direction sought with a large enough effect; inconclusive = small, poorly fitted or top-dose-only effect, or another doubt; inactive = no such curve, though single readings can be large; an effect the other way counts as inactive or inconclusive.

SMILES	Eya2 phos inh	GCN5L2 inh	USP2a inh	RGS4 inh	Chronic BCR inh	uPA surface inh
O=C(NCc1ccccc1)c1cc(-c2cccs2)on1	–	2.5µM	–	–	?	·
NC(=O)c1ccsc1NC(=O)c1ccc([N+](=O)[O-])o1	–	–	–	–	?	7.1µM
O=C(O)c1cccc(N2C(=O)/C(=C/c3ccc(SCc4ccc(Cl)cc4)o3)SC2=S)c1	–	22.4µM	–	–	–	–
NC(C(=O)O)c1cc(O)c(Cl)c(O)c1 (centres undefined)	·	32µM	·	–	·	·
COc1ccc(N2CCN(C(=O)Cn3cnc4nc5c(cc4c3=O)CCCC5)CC2)cc1	·	–	·	–	·	·
COc1ccc(N2CCN(C(=O)C(C)n3c(=O)cc(C(F)(F)F)c4c(C)nn(C)c43)CC2)cc1 (centres undefined)	·	–	·	?	·	·
CC(C)(C)c1ccc(S(=O)(=O)/C=C\C#N)cc1	·	28µM	·	–	·	·
O=C(Nc1ccccn1)c1ccc([N+](=O)[O-])o1	–	–	–	–	–	7.1µM
Cc1ccc(C(=O)Nc2cccc(C(=O)NCc3ccccc3)c2)cc1	–	–	–	–	–	10µM
[N-]=C=C1C(=S)NC(=O)[C@H]([n+]2ccccc2)[C@H]1c1ccc(Cl)cc1	–	11µM	–	?	?	–
CCSc1nnc2c(n1)OC(c1ccc(OC)c(OC)c1)N(C(C)=O)c1ccccc1-2 (centres undefined)	·	–	·	–	·	·
CC(C)(C)c1ccc(S(=O)(=O)N2CCN(CCC#N)CC2)cc1	–	–	–	–	–	–
CSCC[C@H](NC(=O)[C@@H]1CCCN1C(=O)CNC(=O)[C@H](CCCCN)NC(=O)[C@H](Cc1cnc[nH]1)NC(=O)[C@H](CO)NC(=O)[C@H](CC(C)C)NC(=O)[C@H](CCCNC(=N)N)NC(=O)[C@@H]1CCCN1C(=O)[C@H](CCCNC(=N)N)NC(=O)[C@H](CCC(N)=O)NC(=O)[C@H](CCCNC(=N)N)NC(=O)[C@H](CCCNC(=N)N)NC(=O)[C@H](Cc1ccccc1)NC(=O)[C@@H](N)CCCCN)C(=O)N1CCC[C@H]1C(=O)N[C@@H](Cc1ccccc1)C(=O)O	·	–	·	·	·	·
Cc1cc(-c2ccc(N=Nc3c(S(=O)(=O)O)cc4cc(S(=O)(=O)O)cc(N)c4c3O)c(C)c2)ccc1N=Nc1c(S(=O)(=O)O)cc2cc(S(=O)(=O)O)cc(N)c2c1O	?	11µM	10µM	·	?	·
C=CC(=O)NN(C)c1ncc(C(F)(F)F)cc1Cl	–	–	–	–	–	3.5µM
Cc1csc2nc3cc(C(N)=O)ccc3c(=O)n12	–	–	–	–	–	–
Nc1nc2[nH]c(=S)[nH]c2c(=O)[nH]1	·	·	·	–	·	·
COc1cccc(Cn2c(=O)c(-c3ccc(Cl)cc3)nc3cnc(N(C)C)nc32)c1	·	–	·	·	·	·
CC1=NN(Cc2ccccc2)C(=O)C1C(c1ccc(Cl)cc1)C(C#N)C#N (centres undefined)	–	–	–	?	21µM	–
C[C@@]12C(=O)Nc3cc(F)ccc3C(=O)N1[C@H]1c3cc(Br)ccc3OC[C@@H]1[C@@H]2c1ccccc1	–	–	–	–	?	?
COc1ccc(C2=Nn3c(nnc3-c3ccccc3F)SC2)cc1OC1CCCC1	–	–	–	–	5.8µM	?
O=C(NCc1cccc(F)c1)c1ccccc1NC(=O)c1nsc2ccccc12	·	–	·	–	·	·
Cc1ccc(-n2nc3c(c2NC(=O)c2cccs2)CS(=O)(=O)C3)cc1	–	–	–	–	–	–
CN1C(=O)c2ccccc2Sc2ccc(NC(=O)c3ccc(C#N)cc3)cc21	·	–	·	–	?	·
COc1cccc(C(=O)Nc2ccc3c(cc2=O)[C@@H](NC(C)=O)CCc2cc(OC)c(OC)c(OC)c2-3)c1	–	?	–	–	?	10µM
SMILES	Eya2 phos inh	GCN5L2 inh	USP2a inh	RGS4 inh	Chronic BCR inh	uPA surface inh
Cc1ccc(S(=O)(=O)/C=C\C#N)cc1	·	28µM	·	–	·	·
COc1ccc(-n2cc(-c3ccccc3)c3c(Nc4ccc(OC)c(OC)c4)ncnc32)cc1	·	–	·	–	–	·
CCOC(=O)c1ccc(S(=O)(=O)N2CCN(C)CC2)cc1	–	3.5µM	–	–	–	–
COc1ccc2c(c1)c(=O)c(S(=O)(=O)c1ccc(Cl)cc1)cn2Cc1cc(C)ccc1C	·	–	·	–	·	·
Cc1cccc(CN2CCC(CNC(=O)Cn3ncc4c([nH]c5ccc(C)cc54)c3=O)CC2)c1	·	–	·	–	·	·
CCOc1ccc(NC(=O)Cn2c(=O)oc3cc(S(=O)(=O)N4CCC(C)CC4)ccc32)cc1	·	–	·	–	·	·
